These results are taken from PubChem BioAssay (NCATS).

The nature of assay [1]: A2780 Cisplatin Sensitive Ovarian Cancer Cell Toxicity qHTS against the NCATS CANVASS Library (AID 1347353). Also: potency is read from the fitted curve at half-maximal effect; nearly all actives have a fitted effect of over 60% in size. As to conditions: A2780 ovarian cancer viability, ATPLite luminescence, 72 h. In outline:
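Cells are plated at 750 per well and rest for 4 hours. Compounds are added across eleven concentrations, and incubated 72 hours before ATP is quantified by luminescence.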
For orientation: In qHTS, concentration-response curves come from the screen itself.

Assay [2] can be described thus: HEK-293 Cancer Cell Toxicity qHTS against the NCATS CANVASS Library (AID 1347355). Also: potency is read from the fitted curve at half-maximal effect; nearly all actives have a fitted effect of over 65% in size. The conditions noted are these: HEK-293 viability, CellTiter-Glo luminescence, 72 h. In outline: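 First, 1000 cells go into each well and rest for 4 hours. Next, an 11-point dilution range is pinned in. Plates then incubate 72 hours before CellTiter-Glo addition and luminescence reading.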

Assay [3] in a line: HPAF-II 24hr Apoptosis Induction qHTS against the NCATS CANVASS Library (AID 1347356). The conditions noted are these: HPAF-II caspase-3/7 Caspase-Glo luminescence; series mostly up to 46.1 µM. In outline:
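Cells seeded at 500 per well, then compounds pin-transferred in an 11-point concentration series. After 24 hours at 37 degrees C, Caspase-Glo 3/7 was added and luminescence measured following 15 min at room temperature.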

Assay [4] in a line: HEK293 18hr Apoptosis Induction qHTS against the NCATS CANVASS Library (AID 1347357). As to conditions: HEK293 caspase-3/7 Caspase-Glo luminescence; series mostly up to 46.1 µM. In outline:
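Luminescent caspase-3/7 signal is measured in HEK293 cells exposed for 18 hours to an 11-point concentration series; doxorubicin serves as the plate control.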

Assay [5] can be described thus: HPAF-II 12hr Apoptosis Induction qHTS against the NCATS CANVASS Library (AID 1347358). As to conditions: HPAF-II caspase-3/7 Caspase-Glo luminescence; series mostly up to 46.1 µM. In short, it runs like this: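 Cells plated at 500 per well are dosed with compound and incubated 12 hours at 37 degrees C. Caspase-Glo 3/7 reagent is added and, after 15 min at room temperature, luminescence proportional to caspase activity is measured.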

The nature of assay [6]: HEK293 24hr Apoptosis Induction qHTS against the NCATS CANVASS Library (AID 1347359). As to conditions: HEK293 caspase-3/7 activation, Caspase-Glo luminescence; series mostly up to 46.1 µM. In short, it runs like this:
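HEK293 cells, 500 per well, exposed to an 11-point compound series for 24 hours at 37 degrees C. Caspase 3/7 activity read by Caspase-Glo luminescence (DEVD substrate) after 15 min at room temperature.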

Assay [7] in a line: HPAF-II 18hr Apoptosis Induction qHTS against the NCATS CANVASS Library (AID 1347360). The conditions noted are these: HPAF-II caspase-3/7 luminescence; series mostly up to 46.1 µM. In short, it runs like this: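 Apoptosis was scored as caspase-3/7 activity in HPAF-II pancreatic cancer cells treated 18 hours with an 11-point concentration series.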
Assay [8] in a line: HEK293 12hr Apoptosis Induction qHTS against the NCATS CANVASS Library (AID 1347361). The conditions noted are these: HEK293 caspase-3/7 Caspase-Glo luminescence; series mostly up to 46.1 µM. In outline: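 Apoptosis in HEK293 was scored as caspase-3/7 luminescence following 12 h treatment with a compound concentration series in qHTS format.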
The subject of assay [9] is NAD(P)H diaphorase (Clostridium kluyveri). Nature of the assay: Diaphorse counterscreen qHTS: Assay Interference Panel against the NCATS CANVASS Library (AID 1347362). As to conditions: Diaphorase enzyme, resazurin to resorufin fluorescence; series mostly up to 57.5 µM. In outline:
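Clostridium kluyveri diaphorase in PBS + 0.01% Tween-20 preincubated 15 min with compounds. Resazurin and NADH then added for 5 min at room temperature in the dark; resorufin fluorescence read (ex 525, em 598).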
Background: A counterscreen serves to expose hits that act by an unwanted route or on another target.

In assay [10] the target is Luciferin 4-monooxygenase (Photinus pyralis) (UniProt P08659). Nature of the assay: Firefly luciferase counterscreen qHTS: Assay Interference Panel against the NCATS CANVASS Library (AID 1347363). The conditions noted are these: purified firefly luciferase, luminescence inhibition, 5 min; series mostly up to 57.5 µM. In short, it runs like this:
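Purified P. pyralis luciferase (0.04 ug/mL, 4x reagent) added to Tris-acetate buffer with 0.013 mM D-luciferin, 0.013 mM ATP and 13.3 mM Mg-acetate; compounds preincubated 15 min, then luminescence read after 5 min, RT.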

The nature of assay [11]: KB-8-5-11 Cancer Cell Toxicity qHTS against the NCATS CANVASS Library (AID 1347364). Also: potency is read from the fitted curve at half-maximal effect; nearly all actives have a fitted effect of over 75% in size. The conditions noted are these: KB-8-5-11 MDR cells viability, CellTiter-Glo, 72 h. In short, it runs like this: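 Terse: KB-8-5-11, 500 cells/well, 72 hr, 37C/5% CO2, 11-pt titration, CellTiter-Glo readout; confirmatory runs ± 1uM tariquidar in medium.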
A short description of assay [12]: SDT Cancer Cell Toxicity qHTS against the NCATS CANVASS Library (AID 1347365). Also: potency is read from the fitted curve at half-maximal effect; nearly all actives have a fitted effect of over 60% in size. The conditions noted are these: SDT dog glioma viability, ATP luminescence, 72 h. In short, it runs like this: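 Cytotoxicity is measured from cellular ATP: compounds in an 11-point concentration series are pinned onto SDT cells, incubated 72 hr at 37C, then CellTiterGlo is added and luminescence read.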

A short description of assay [13]: qHTS for ATAD5 Agonist screened against the NCATS CANVASS Library (AID 1347367).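 Also: luciferase reporter driven by ATAD5 which rises upon DNA damage.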 The conditions noted are these: HEK293T ATAD5-luciferase reporter, luminescence, 16 h; series mostly up to 46.1 µM. In short, it runs like this: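 Step one plated reporter cells and let them acclimate 5hr. Step two pinned compounds with MMS as positive and 0.46% DMSO as negative control. After 16hr incubation, fluorescence viability then luminescence were read.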

The nature of assay [14]: G06 Cancer Cell Toxicity qHTS against the NCATS CANVASS Library (AID 1347368). Also: potency is read from the fitted curve at half-maximal effect; nearly all actives have a fitted effect of over 60% in size. The conditions noted are these: G06 dog glioma cells, viability ATP luminescence, 72 h. In short, it runs like this: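 Cells were plated at 500 per well, then compounds were added over an 11-point range. After 72 hr at 37C, CellTiterGlo was added and luminescence measured as ATP content.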
A short description of assay [15]: MCF7 Cancer Cell Toxicity qHTS against the NCATS CANVASS Library (AID 1347369). Also: potency is read from the fitted curve at half-maximal effect. As to conditions: MCF7 viability, ATP luminescence (CellTiter-Glo), 72 h. In short, it runs like this:
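Cytotoxicity is measured by ATP content: MCF7 cells at 500 per well receive an 11-point compound series and, after 72 hr at 37C, are lysed with CellTiterGlo for luminescence.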

Assay [16] is described as follows: J3T Cancer Cell Toxicity qHTS against the NCATS CANVASS Library (AID 1347371). Also: potency is read from the fitted curve at half-maximal effect. As to conditions: J3T dog glioma viability, ATP luminescence, 72 h. In short, it runs like this:
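Luminescence from CellTiterGlo, reporting cellular ATP, serves as the viability measure after 72 hr compound treatment of J3T canine glioma cells seeded at 500 cells/well.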

For assay [17], the target named is Nuclear receptor subfamily 1 group I member 3 (Homo sapiens) (UniProt Q14994). In words: qHTS for Constitutive Androstane Receptor (CAR) Antagonist screened against the NCATS CANVASS Library (AID 1347372).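 Also: cells stimulated with 50 nM CITCO agonist so inhibition reflects antagonism.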 The conditions noted are these: HepG2-hCAR-CYP2B6 luciferase, CITCO-stimulated antagonist mode; series mostly up to 46.1 µM. In outline:
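Luminescence readout (ONE-Glo, 30 min RT) of CYP2B6-2.2kb reporter in HepG2-hCAR cells after 24hr, 37C treatment with compound against 50 nM CITCO; CellTiter-Fluor viability read beforehand.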

Assay [18] shares this target. Nature of the assay: qHTS for Constitutive Androstane Receptor (CAR) Agonist screened against the NCATS CANVASS Library (AID 1347373).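 Also: every well also contained 1.5 µM PK11195 alongside the test compound.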 As to conditions: HepG2-hCAR-CYP2B6 luciferase reporter, ONE-Glo luminescence; series mostly up to 46.1 µM. In short, it runs like this: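 Cells were plated and allowed to attach for 4hr, then dosed with compound in an 11-point series alongside 1.5uM PK11195. After 24hr at 37C, viability was measured fluorometrically and CAR-driven CYP2B6 reporter luminescence was recorded.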

The nature of assay [19]: 10-beta competent E. coli microbial cell viability qHTS against the NCATS CANVASS Library (AID 1347376). The conditions noted are these: E. coli 10-beta viability, BacTiter-Glo ATP luminescence, overnight; series mostly up to 46.1 µM. In short, it runs like this: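 Bacterial suspension diluted to 0.2 OD was dosed with compounds, 11-point series, then held overnight at 37C. BacTiter-Glo reagent was added, and after 20 min at room temperature ATP-dependent luminescence was measured.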

Assay [20] in a line: DH5-alpha competent E. coli microbial cell viability qHTS against the NCATS CANVASS Library (AID 1347377). As to conditions: BacTiter-Glo ATP luminescence, overnight; series mostly up to 46.1 µM. In outline:
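Bacteria were dispensed at 0.2 OD, then compounds were pin-transferred. Plates were incubated overnight at 37C, after which BacTiter-Glo was added and luminescence measured 20 min later.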

Molecules are shown by their SMILES. Records with an inconclusive call do not appear. Calls of active or inactive are those of the source. Calls follow the shape of the dose curve; as a rule, active = well fitted curve in the direction sought with a large enough effect; inconclusive = small, poorly fitted or top-dose-only effect, or another doubt; inactive = no such curve, though single readings can be large; an effect the other way counts as inactive or inconclusive.

Nuclear receptor subfamily 1 group I member 3 (Homo sapiens), sequence (Q14994 whole entry, looked up): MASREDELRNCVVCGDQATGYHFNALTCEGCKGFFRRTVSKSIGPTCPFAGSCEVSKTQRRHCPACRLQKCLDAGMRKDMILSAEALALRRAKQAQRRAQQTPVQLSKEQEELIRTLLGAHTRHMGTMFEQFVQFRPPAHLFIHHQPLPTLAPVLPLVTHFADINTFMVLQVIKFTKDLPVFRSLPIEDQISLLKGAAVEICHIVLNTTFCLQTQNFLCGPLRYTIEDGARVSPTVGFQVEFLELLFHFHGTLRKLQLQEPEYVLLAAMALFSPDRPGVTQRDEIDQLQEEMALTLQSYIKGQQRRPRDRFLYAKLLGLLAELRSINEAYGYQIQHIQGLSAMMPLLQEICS
Luciferin 4-monooxygenase (Photinus pyralis), sequence (P08659 whole entry, looked up): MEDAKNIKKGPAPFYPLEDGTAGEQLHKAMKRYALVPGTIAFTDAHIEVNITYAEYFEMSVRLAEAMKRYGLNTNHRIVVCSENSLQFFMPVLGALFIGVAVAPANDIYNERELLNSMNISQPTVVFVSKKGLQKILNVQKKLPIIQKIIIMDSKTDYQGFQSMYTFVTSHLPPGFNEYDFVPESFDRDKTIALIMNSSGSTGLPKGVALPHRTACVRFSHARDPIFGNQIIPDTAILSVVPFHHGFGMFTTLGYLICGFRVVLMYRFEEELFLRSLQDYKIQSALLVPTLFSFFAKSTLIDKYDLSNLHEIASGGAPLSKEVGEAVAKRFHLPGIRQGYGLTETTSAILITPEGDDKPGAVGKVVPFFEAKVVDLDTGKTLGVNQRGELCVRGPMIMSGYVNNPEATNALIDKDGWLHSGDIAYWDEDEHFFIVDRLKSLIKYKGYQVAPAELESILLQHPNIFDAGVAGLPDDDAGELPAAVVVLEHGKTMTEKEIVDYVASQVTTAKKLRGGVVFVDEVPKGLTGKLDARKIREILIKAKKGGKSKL

Regarding `C=C1C(=O)O[C@H]2[C@H]1CC/C(C)=C/CC[C@@]1(C)O[C@@H]21`, the Potency was 2.96 µM (active) in [1]; 7.43 µM (active) in assay [2]; 16.6 µM (active) in [11]; 8.33 µM (active) in assay [12]; 9.35 µM (active) in [14]; 7.39 µM (active) in assay [15]. In [16], the Potency was 16.6 µM (active). Also, the molecule was called inactive in assay [3], in [4], in assay [5], in [6], in assay [7] and in assay [8]. In addition, the result in assay [9], in [10], in assay [13], in assay [17], in [18] and in assay [19] was inactive. For the same molecule, in assay [20], the molecule was called inactive.
